Drawing on PubChem BioAssay (Tox21), this text covers Potency and outcome for eleven molecules.

Inconclusive results are not listed. Unmarked numbers belong to inactive results. Activity calls are given as the source filed them. Unless noted, calls come from the whole dose curve; as a rule, active = well fitted curve in the direction sought with a large enough effect in the repeat runs; inconclusive = weak or mixed curves; inactive = no such curve, though single readings can be large; an effect the other way counts as inactive or inconclusive.

Assay [1] has as its target Retinoic acid receptor RXR-alpha (Homo sapiens) (UniProt P19793). The assay can be described thus: qHTS assay to identify small molecule agonists of the RXR signaling pathway (AID 1159527; calls by dose curve; note: nearly all actives have a fitted effect of over 35% in size). Put shortly:
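Beta-lactamase reporter assay, agonist format. Engineered HEK 293T line, charcoal-stripped FBS at 2%, overnight (16 hr) exposure, fluorescence at 460 and 530 nm after 405 nm excitation.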

Assay [2] is described as follows: qHTS assay to identify small molecule agonists of the RXR signaling pathway - cell viability counter screen (AID 1159529).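 Note: HEK 293T cells carrying an RXR-alpha UAS beta-lactamase reporter; series mostly up to about 77 µM; nearly all actives have a fitted effect of over 50% in size.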 In a few lines: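 Same-well viability check after the LiveBLAzer FRET read: CellTiter-Glo added, luminescence measured after 30 min at room temperature. Reporter HEK 293T cells had been treated with compounds for 16 hr following a 5 hr preincubation.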

Assay [3] in a line: qHTS assay to identify small molecule antagonists of the retinoid acid receptor (RAR) signaling pathway - cell viability counter screen (AID 1159551). Note: nearly all actives have a fitted effect of over 35% in size. Put shortly: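 C3RL4 cells were seeded overnight at 37 C, then treated with compounds plus 1 uM (final) retinol for 6 h at 37 C. Viability was read as ATP by CellTiter-Glo luminescence after 30 min at room temperature.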
Background: qHTS replaces the single test concentration by a dilution series.

The nature of assay [4]: qHTS assay to identify small molecule antagonists of the retinoic acid receptor (RAR) signaling pathway (AID 1159552; note: nearly all actives have a fitted effect of over 50% in size). Put shortly: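 Readout: luciferase luminescence, 30 min post-reagent at RT. Setup: C3RL4 RARE reporter cells, compounds plus retinol 1 uM final, 6 hr incubation at 37 C and 5% CO2.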
Assay [5] can be described thus: qHTS assay to identify small molecule antagonists of the estrogen related receptor (ERR) signaling pathway from Tox21 library - cell viability counter screen (AID 1224834). Note: nearly all actives have a fitted effect of over 30% in size. In a few lines: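 ERR reporter cells were plated 6 h before compound addition, then exposed to test compounds in DMSO for 17.5 h at 37 C. Viability was read as CellTiter-Fluor fluorescence after a 30-minute incubation at 37 C.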

The target of assay [6] is Luciferin 4-monooxygenase (Photinus pyralis) (UniProt P08659). Briefly: qHTS assay to identify small molecule inhibitors of firefly luciferase (AID 1224835). Note: nearly all actives have a fitted effect of over 25% in size. Note: potency is the fitted concentration of half-maximal effect. Put shortly: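 Quantitative HTS format; KM concentrations of both substrates. Purified P. pyralis FLuc activity quantified from luminescence images.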
Assay [7] in a line: qHTS assay to identify small molecule agonists of the constitutive androstane receptor (CAR) signaling pathway - cell viability counter screen (AID 1224836). Note: series mostly up to about 92 µM; nearly all actives have a fitted effect of over 45% in size. Put shortly: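 Compound titrations (15 concentrations) went onto HepG2-CYP2B6-hCAR cells 4 h after seeding, alongside PK11195 at a final 0.75 uM; a 23 h, 37 C/5% CO2 incubation preceded CellTiter-Fluor viability measurement.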

Assay [8] is described as follows: qHTS assay to identify small molecule antagonists of the constitutive androstane receptor (CAR) signaling pathway - cell viability counter screen (AID 1224837). Note: series mostly up to about 92 µM; nearly all actives have a fitted effect of over 45% in size. In a few lines: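 HepG2 cells stably expressing hCAR and a CYP2B6-2.2kb reporter were plated and pre-incubated 4 hr at 37 C/5% CO2, then given compounds at 15 concentrations plus 50 nM CITCO (final). After 23 hr, viability was read by CellTiter-Fluor fluorescence.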

Assay [9] deals with Nuclear receptor subfamily 1 group I member 3 (Homo sapiens) (UniProt Q14994). The assay can be described thus: qHTS assay to identify small molecule antagonists of the constitutive androstane receptor (CAR) signaling pathway (AID 1224838). Note: nearly all actives have a fitted effect of over 40% in size. In a few lines:
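HepG2 cells stably co-transfected with hCAR and a CYP2B6-2.2kb luciferase reporter were seeded 4 h before compound addition at 15 concentrations. Cells were stimulated with 50 nM CITCO (final) for 24 h at 37 C; luciferase luminescence was then read.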

Assay [10] is described as follows: qHTS assay to identify small molecule antagonists of the estrogen related receptor signaling pathway with the pleiotropic PPARgamma coactivator (PGC) from Tox21 10K library - cell viability counter screen (AID 1224840; active = well fitted cell-killing curve with a large enough effect in the repeat runs, not every such curve was filed as active; note: nearly all actives have a fitted effect of over 40% in size). In a few lines:
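PGC/ERR cells were seeded at 2,000 cells/well and left 6 hours at 37 C/5% CO2 before pin-tool addition of compounds in DMSO. After 17.5 hours at 37 C, CellTiter-Fluor was added and fluorescence read 30 minutes later.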

Assay [11] can be described thus: qHTS assay to identify small molecule agonists of the retinoic acid receptor (RAR) signaling pathway (AID 1159553). Note: potency is the fitted concentration of half-maximal effect. Put shortly: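 C3RL4 cells carrying a RARE luciferase reporter were plated overnight at 37 C, then exposed to compounds in DMSO for 6 hr at 37 C and 5% CO2. Luminescence was read 30 min after luciferase reagent addition at room temperature.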
Assay [12] in a line: qHTS assay to identify small molecule antagonists of the estrogen related receptor signaling pathway with the pleiotropic PPARgamma coactivator (PGC) from Tox21 10K library (AID 1224841; call rule not given here; note: series mostly up to about 92 µM; actives are mostly falling curves and most rising ones were filed inactive; nearly all actives have a fitted effect of over 50% in size). In a few lines: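 PGC/ERR reporter cells were seeded at 2,000 cells/well and held 6 hours at 37 C/5% CO2 before pin-tool addition of compounds in DMSO. After 18 hours at 37 C, One-Glo was added and luminescence read after 30 minutes at room temperature.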

Assay [13] can be described thus: qHTS assay to identify small molecule agonists of the estrogen related receptor signaling pathway with the pleiotropic PPARgamma coactivator (PGC) from Tox21 10K library (AID 1224842). Note: nearly all actives have a fitted effect of over 15% in size. In a few lines: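 PGC/ERR reporter cells (NTP line) were seeded 2,000 per well, rested 6 h at 37 C/5% CO2, then pin-dosed with compounds in DMSO for 18 h at 37 C; luciferase read by One-Glo luminescence after 30 min at room temperature.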

Assay [14] has as its target Nuclear receptor subfamily 1 group I member 3 (Homo sapiens) (UniProt Q14994). The assay can be described thus: qHTS assay to identify small molecule agonists of the constitutive androstane receptor (CAR) signaling pathway (AID 1224839). Note: nearly all actives have a fitted effect of over 15% in size. Note: potency is the fitted concentration of half-maximal effect. In a few lines: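 In this screen, CAR-driven CYP2B6 promoter activity is measured by luminescence in HepG2-CYP2B6-hCAR cells after 24 h with test compounds and 0.75 uM PK11195 (final concentration).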

Sequence of Luciferin 4-monooxygenase (Photinus pyralis) (P08659 whole entry, looked up): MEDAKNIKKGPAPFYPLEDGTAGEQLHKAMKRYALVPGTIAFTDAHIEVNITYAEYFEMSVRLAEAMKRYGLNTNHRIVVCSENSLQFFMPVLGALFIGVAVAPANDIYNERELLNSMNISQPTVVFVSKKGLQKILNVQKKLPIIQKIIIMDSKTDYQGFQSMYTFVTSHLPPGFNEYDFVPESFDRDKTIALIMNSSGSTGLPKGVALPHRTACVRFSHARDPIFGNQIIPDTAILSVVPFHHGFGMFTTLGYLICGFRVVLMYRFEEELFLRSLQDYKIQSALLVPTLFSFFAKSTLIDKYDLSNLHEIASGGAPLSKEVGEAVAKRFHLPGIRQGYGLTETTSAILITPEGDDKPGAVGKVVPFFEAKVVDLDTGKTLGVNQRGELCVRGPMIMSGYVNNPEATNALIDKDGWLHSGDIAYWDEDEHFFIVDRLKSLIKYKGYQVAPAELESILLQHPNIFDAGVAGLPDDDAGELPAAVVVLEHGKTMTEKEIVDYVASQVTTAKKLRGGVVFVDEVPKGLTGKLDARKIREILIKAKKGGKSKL
Sequence of Retinoic acid receptor RXR-alpha (Homo sapiens) (P19793 whole entry, looked up): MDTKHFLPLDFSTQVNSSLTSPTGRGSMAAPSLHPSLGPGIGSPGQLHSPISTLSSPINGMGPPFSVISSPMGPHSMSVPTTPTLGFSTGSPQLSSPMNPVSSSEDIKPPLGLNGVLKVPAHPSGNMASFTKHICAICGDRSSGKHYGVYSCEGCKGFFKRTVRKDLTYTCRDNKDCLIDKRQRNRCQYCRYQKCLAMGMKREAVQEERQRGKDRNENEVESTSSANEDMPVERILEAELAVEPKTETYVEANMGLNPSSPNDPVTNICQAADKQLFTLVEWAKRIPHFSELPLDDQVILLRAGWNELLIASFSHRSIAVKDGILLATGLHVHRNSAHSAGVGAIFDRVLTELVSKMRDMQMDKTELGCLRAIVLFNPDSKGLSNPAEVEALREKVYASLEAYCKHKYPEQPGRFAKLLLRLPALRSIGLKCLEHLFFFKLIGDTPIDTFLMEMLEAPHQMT
Sequence of Nuclear receptor subfamily 1 group I member 3 (Homo sapiens) (Q14994 whole entry, looked up): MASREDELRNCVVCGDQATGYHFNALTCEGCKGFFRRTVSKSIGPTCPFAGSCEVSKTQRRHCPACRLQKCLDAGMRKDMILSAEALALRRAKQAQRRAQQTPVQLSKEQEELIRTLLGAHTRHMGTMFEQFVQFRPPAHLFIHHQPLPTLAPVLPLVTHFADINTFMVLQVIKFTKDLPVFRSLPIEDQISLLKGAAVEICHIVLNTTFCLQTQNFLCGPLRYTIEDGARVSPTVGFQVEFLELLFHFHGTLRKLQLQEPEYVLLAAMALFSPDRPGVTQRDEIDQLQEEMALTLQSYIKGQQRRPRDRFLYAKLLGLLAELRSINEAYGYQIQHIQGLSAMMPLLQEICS

As for `Nc1ncnc(Nc2ccccc2)n1`, the Potency result in assay [1], in assay [5], in assay [6], in assay [7] and in assay [8] was “inactive” each time. Besides, the result in assay [2], in [3], in assay [4], in assay [9] and in assay [10] was inactive.
As to `CCCCOC(=O)c1ccccc1`, the Potency result in [1], in [11], in [7], in [8] and in [12] was “inactive” throughout. The result in assay [2], in assay [3], in assay [4], in assay [10] and in assay [13] was inactive.
Regarding `O=P(O)(O)OP(=O)(O)O`, the Potency entry in [1], in [11], in [5], in [7], in assay [8] and in [14] was “inactive” throughout. Also, the result in assay [2], in assay [3], in assay [4], in assay [9] and in [10] was inactive.
Regarding `CC(C)(C)c1cc(CCC(=O)NN)cc(C(C)(C)C)c1O`, the Potency result in assay [1], in [5], in assay [6], in [7], in assay [8] and in [12] was “inactive” each time. For the same molecule, the call in [2], in assay [3], in assay [4], in assay [9], in assay [10] and in assay [13] was inactive. Further, in assay [14], the Potency is 30.6 µM (active).
For the molecule `CCCCCOC(=O)CCC`, the Potency result in [1], in assay [5], in assay [6], in assay [7], in assay [8] and in assay [14] was “inactive” each time. Also, the Potency result in assay [12] is “inactive”. The result in assay [2], in assay [3], in [4], in assay [9], in [10] and in assay [13] was inactive.
Turning to `CC(=O)Nc1cccc(C)c1`, the Potency result in assay [1], in assay [11], in assay [7] and in assay [8] was “inactive” throughout. The molecule was called inactive in assay [2], in [3], in [4] and in [10].
As to `O=C(NCC(O)CO)c1c(I)c(C(=O)NCC(O)CO)c(I)c(N(CCO)C(=O)CO)c1I` (centres undefined), the Potency entry in assay [1], in assay [11], in assay [5], in assay [7], in assay [8] and in assay [14] was “inactive” throughout. Further, the molecule was classed as inactive in assay [2], in assay [3], in assay [4], in assay [9] and in [10].
With `CC(C)C(=O)OCCc1ccccc1`, the Potency entry in assay [1], in assay [11], in [5], in [7] and in [8] was “inactive” throughout. The call in assay [2], in [3], in assay [4] and in [10] was inactive.
For the molecule `CCCCCCCCCCl`, the Potency entry in [1], in [11], in [5], in assay [7], in assay [8] and in [12] was “inactive” each time. Moreover, the outcome in assay [2], in assay [3], in assay [4], in [10] and in assay [13] was inactive.
Turning to `c1ccc2c(c1)ccc1c3ccccc3ccc21`, the Potency result in [1], in assay [5], in assay [7] and in assay [8] was “inactive” in each case. In addition, the result in assay [2], in assay [3], in assay [4], in assay [9] and in assay [10] was inactive. Moreover, the Potency in assay [11] was 3.94 µM (active).
Turning to `CC(C)(C)OC(=O)c1ccc(O)cc1`, the Potency result in assay [1], in assay [5], in assay [7], in assay [8] and in assay [12] was “inactive” in each case. The result in [2], in assay [3], in assay [4], in [9], in assay [10] and in assay [13] was inactive. For the same molecule, the Potency in [6] was 39.9 µM (active); in assay [14], 24.3 µM (active).
